Among all 39,000 compounds or so, about 3,300 (8.5%) were called active. This excerpt belongs to a sample that is enriched for actives.

Cytotoxicity call data for 40 compounds are collected here from the antibiotic and cytotoxicity screens of Wong et al. (2023).

The test deals with HepG2. The test is described as follows: cytotoxicity call (relative viability < 0.9). As to conditions: 10 µM.
With `Cc1ccc(S(=O)(=O)Nc2cccc3c2O[C@@H](CN(C)Cc2ccc(-c4ccccc4)cc2)[C@@H](C)CN([C@@H](C)CO)C3=O)cc1`, the cytotoxicity call was “inactive”. With `C[C@H](CO)N1C[C@H](C)[C@@H](CN(C)Cc2ccc(Cl)c(Cl)c2)OCCCC[C@H](C)Oc2ccc(NS(=O)(=O)c3ccc(Cl)cc3)cc2C1=O` the entry was “inactive”. With `C[C@H](CO)N1C[C@H](C)[C@H](CN(C)C(=O)Nc2ccc(C(F)(F)F)cc2)Oc2ccc(NC(=O)Nc3ccc4c(c3)OCO4)cc2CC1=O` the entry was “inactive”. With `C[C@H]1CC=CC[C@H](c2ccc3c(c2)OCO3)NC(=O)[C@@H](Cc2ccccc2)N(C)C(=O)c2ccccc2O1` the entry was “inactive”; with `COc1ccc(S(=O)(=O)Nc2ccc3c(c2)C(=O)N([C@@H](C)CO)C[C@H](C)[C@@H](CN(C)C(=O)Nc2ccc(C(F)(F)F)cc2)OCCCC[C@H](C)O3)cc1`, “active”; with `C[C@@H]1CN([C@H](C)CO)C(=O)Cc2cc(NC(=O)Nc3ccc(C(F)(F)F)cc3)ccc2O[C@@H]1CN(C)S(=O)(=O)c1ccc(Cl)cc1`, “active”.

On to `C[C@H]1CN([C@@H](C)CO)S(=O)(=O)c2ccc(C#CC3(O)CCCC3)cc2O[C@H]1CN(C)C(=O)c1ccncc1`, for which the cytotoxicity call was “inactive”.

On to `COc1ccc([C@H]([C@H](Cc2ccccc2)OC(C)=O)N(C/C=C\[C@@H](O)c2ccccc2)[C@@H](Cc2ccccc2)C(OC)OC)cc1`, for which the cytotoxicity call is “inactive”. The same measure for `COC(=O)[C@@H]1CC(=O)N(C(C)C)C1`: “inactive”; for `C[C@@H]1CN([C@@H](C)CO)C(=O)c2cccc(NS(=O)(=O)c3cn(C)cn3)c2O[C@@H]1CN(C)Cc1ccc(C(=O)Nc2ccccc2N)cc1`: “inactive”; for `C[C@@H]1CN([C@@H](C)CO)C(=O)c2cccc(NC(=O)C3CCCCC3)c2O[C@H]1CN(C)Cc1ccc(C(=O)Nc2ccccc2N)cc1`: “inactive”. Take `COc1ccc(NC(=O)Nc2ccc3c(c2)C(=O)N([C@@H](C)CO)C[C@@H](C)[C@@H](CN(C)S(C)(=O)=O)O3)cc1`: the cytotoxicity call was “inactive”. With `C[C@@H]1CCCCO[C@@H](CN(C)S(=O)(=O)c2cn(C)cn2)[C@@H](C)CN([C@H](C)CO)C(=O)c2cc(NS(C)(=O)=O)ccc2O1` the entry was “inactive”. The same measure for `O=C1O[C@@H](c2ccccc2)[C@@H](c2ccccc2)N2[C@@H](c3ccc(OCCO)cc3)[C@]3(C(=O)Nc4ccc(C#CC5=CCCCC5)cc43)[C@@H](C(=O)N3CCCCCCC3)[C@H]12`: “active”; for `C[C@@H]1CN([C@@H](C)CO)C(=O)c2cc(NS(=O)(=O)c3cccs3)ccc2O[C@@H](C)CCCCO[C@H]1CN(C)S(=O)(=O)c1ccc(Cl)cc1`: “active”. In the case of `C[C@@H]1CCCCO[C@H](CN(C)C(=O)NC2CCCCC2)[C@@H](C)CN([C@H](C)CO)C(=O)c2cc(NC(=O)CCCCCC(=O)Nc3ccccc3N)ccc2O1`, the cytotoxicity call was “inactive”.

As to `C[C@@H]1CCCCO[C@@H](CN(C)Cc2ccc(C(=O)O)cc2)[C@@H](C)CN([C@@H](C)CO)C(=O)c2cc(NS(=O)(=O)c3ccc(F)cc3)ccc2O1`, the cytotoxicity call was “inactive”. The same measure for `C[C@@H]1CCCCO[C@H](CN(C)Cc2ccccc2)[C@H](C)CN([C@@H](C)CO)C(=O)c2cc(NC(=O)Nc3cccc4ccccc34)ccc2O1`: “active”. `COc1cccc(OC)c1OCCNCCO`: the cytotoxicity call was “inactive”.

`CO[C@H]1O[C@H](CO)[C@@H](OC(=O)Nc2ccccc2-c2ccccc2)[C@H](OC(=O)Nc2ccc3c(c2)OCO3)[C@H]1OC(=O)Nc1ccc2c(c1)OCO2`: the cytotoxicity call is “inactive”. As for `Cc1ccc2nc(/N=C/c3ccc(Cl)cc3Cl)sc2c1`, the cytotoxicity call is “inactive”.

Consider `C[C@@H]1CN([C@H](C)CO)C(=O)Cc2cc(NC(=O)Nc3ccccc3)ccc2O[C@@H]1CN(C)Cc1ccc(-c2ccccc2)cc1`, for which the cytotoxicity call was “active”. The same measure for `C[C@@H]1CCCCO[C@@H](CN(C)CC2CC2)[C@H](C)CN([C@@H](C)CO)C(=O)c2cc(NC(=O)NC3CCCCC3)ccc2O1`: “inactive”. With `N[C@@H](COCc1ccccc1)C(=O)O` the entry was “inactive”. The same measure for `O=c1[nH]c(=O)c2ccccc2[nH]1`: “inactive”; for `C[C@H]1CCCCO[C@H](CN(C)Cc2ccc(C(=O)O)cc2)[C@@H](C)CN([C@@H](C)CO)C(=O)c2cc(NS(=O)(=O)c3ccc(Cl)cc3)ccc2O1`: “inactive”. `C=C[C@](C)(O)CCC=C(C)C`: the cytotoxicity call is “inactive”. The same measure for `Cc1ccc(S(=O)(=O)Nc2ccc3c(c2)C(=O)N([C@@H](C)CO)C[C@@H](C)[C@H](CN(C)C(=O)Nc2ccc(F)cc2)OCCCC[C@@H](C)O3)cc1`: “inactive”; for `C[C@H]1CN([C@@H](C)CO)C(=O)c2cc(NC(=O)Nc3ccc(C(F)(F)F)cc3)ccc2O[C@H]1CN(C)Cc1ccc(C(=O)Nc2ccccc2N)cc1`: “inactive”. As for `C[C@H](CO)N1C[C@H](C)[C@H](CN(C)S(=O)(=O)c2ccccc2)OCCCC[C@H](C)Oc2ccc(NC(=O)Nc3cccc4ccccc34)cc2C1=O`, the cytotoxicity call is “inactive”. The same measure for `COc1ccc([Si](C)(C)[C@H]2[C@H](CCn3cc([C@H](O)c4ccccc4)nn3)O[C@@]3(C(=O)N(C)c4c(Br)cc(C)cc43)[C@@H]2C)cc1`: “active”; for `C[C@@H]1CCCCO[C@H](CN(C)S(=O)(=O)c2ccc(F)cc2)[C@@H](C)CN([C@H](C)CO)C(=O)c2cc(NC(=O)Nc3ccc4c(c3)OCO4)ccc2O1`: “active”. Consider `C[C@@H]1CCCCO[C@@H](CN(C)C(=O)Nc2cccc3ccccc23)[C@H](C)CN([C@@H](C)CO)C(=O)c2cc(NS(=O)(=O)c3ccccc3)ccc2O1`, for which the cytotoxicity call was “inactive”. The same measure for `C[C@@H]1CCCCO[C@H](CN(C)C(=O)Nc2ccc(C(F)(F)F)cc2)[C@@H](C)CN([C@H](C)CO)C(=O)c2cc(NC(=O)CCC(F)(F)F)ccc2O1`: “inactive”. The same measure for `CC(C)NC(=O)Nc1ccc2c(c1)CC(=O)N([C@H](C)CO)C[C@H](C)[C@@H](CN(C)S(=O)(=O)c1cn(C)cn1)O2`: “inactive”; for `C[C@@H]1CN([C@@H](C)CO)C(=O)c2cc(NS(=O)(=O)c3ccccc3)ccc2O[C@@H]1CN(C)S(C)(=O)=O`: “inactive”; for `C[C@@H]1CN([C@@H](C)CO)C(=O)c2cccc(NS(=O)(=O)c3ccccc3)c2O[C@@H]1CN(C)Cc1ccncc1`: “inactive”. The same measure for `COc1ccc(NC(=O)Nc2ccc3c(c2)C(=O)N([C@H](C)CO)C[C@H](C)[C@H](CN(C)Cc2ccc4c(c2)OCO4)OCCCC[C@@H](C)O3)cc1`: “inactive”; for `C[C@@H]1CN([C@@H](C)CO)C(=O)c2cccc(NC(=O)c3nc4ccccc4s3)c2O[C@@H]1CN(C)S(=O)(=O)c1cn(C)cn1`: “inactive”; for `O=C(C[C@H]1C[C@H]2c3cc(NS(=O)(=O)c4ccc(F)cc4)ccc3O[C@H]2[C@@H](CO)O1)NCc1cccnc1`: “inactive”.
